In PubChem BioAssay (EPA / NIEHS):
Values joined by “and” are separate entries in the source; they are usually repeats but may differ in a detail not shown here. Equal entries are not always repeated. Results filed as inconclusive are left out. Active and inactive are the calls of the source. How the source made its calls, unless noted: active means hit-call score of the fitted dose curve at least 0.9, where 1 is the maximum; inactive means score below 0.9.

Columns and labels:
[1] = read-out: Monokine induced gamma interferon (MIG), CXCL9 (gene 4283); test: BSK_SAg_MIG: BioMAP Diversity Plus: SAg Assay for Monokine induced gamma interferon (MIG) Biomarker Activity (AID 2283092); conditions: primary human HUVEC with PBMC; actives raise or lower the signal
Summary of the method: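 Values reflect bidirectional fitting of ELISA-measured MIG against DMSO vehicle, taken 24 h after dosing of a co-culture of human umbilical vein endothelial cells and peripheral blood mononuclear cells.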

[2] = BSK_SAg_PBMCCytotoxicity: PBMC Cytotoxicity Assessment in the BioMAP Diversity Plus: SAg Assay (AID 2283093); conditions: primary human HUVEC with PBMC;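 further: PBMC viability measured as Alamar Blue reduction fluorescence at 546/580 nm; fitted both ways against DMSO so a hit may be loss or gain of signal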;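 on AC50: PBMC superantigen activated with SEB plus TSST-1 one hour after compound addition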
Summary of the method: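 Compound added to 75,000 PBMC/well for 1 h; SEB and TSST-1 then added at 20 ng/mL final each; 90 h incubation; Alamar Blue 6 h; read 546/580 nm ex/em. Activity fitted bidirectionally relative to DMSO baseline.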

[3] = read-out: Interleukin-8 (IL8), CXCL8 (gene 3576); test: BSK_SAg_IL8: BioMAP Diversity Plus: SAg Assay for Interleukin-8 (IL8) Biomarker Activity (AID 2283094); conditions: primary human HUVEC with PBMC; actives raise or lower the signal
Summary of the method: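 ELISA read-out of IL-8 in a primary human vascular co-culture (umbilical vein endothelium plus PBMC), taken 24 h after compound addition. Values derive from bidirectional fits against DMSO negative controls.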

[4] = BSK_SAg_Proliferation: Cell Proliferation Assessment in the BioMAP Diversity Plus: SAg Assay (AID 2283095); conditions: primary human HUVEC with PBMC;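 further: relative cell number as total protein by SRB absorbance in sub-confluent culture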
Summary of the method: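 Cells (endothelium plus PBMC, human primary) were dosed with chemical, cultured 96 h, fixed in 10% TCA and stained with 0.1% SRB. Absorbance at 560 nm gave relative protein, fitted bidirectionally relative to DMSO.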

[5] = biological target: human CYP1A2, CYP1A2 (gene 1544) (UniProt P05177); test: NVS_ADME_hCYP1A2: NovaScreen (NVS) CYP450-related Enzyme Activity (ADME) Assay for human CYP1A2 (AID 2283102; active means hit-call score of the fitted dose curve at least 0.9, where 1 is the maximum;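 on AC50: fluorescence from turnover of a fluorogenic substrate by recombinant insect-cell CYP1A2; potency for inhibition since loss of fluorescence marks reduced CYP1A2 activity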)
Summary of the method: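 Compounds were tested at 10 uM in duplicate against recombinant CYP1A2 produced in insect cells. Enzyme activity was measured by fluorescence 0.5 h after dosing, with loss of signal versus acetonitrile control. Active compounds were re-tested in concentration series.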

[6] = biological target: human CYP2D6, CYP2D6 (gene 1565) (UniProt P10635); test: NVS_ADME_hCYP2D6: NovaScreen (NVS) CYP450-related Enzyme Activity (ADME) Assay for human CYP2D6 (AID 2283107; active means hit-call score of the fitted dose curve at least 0.9, where 1 is the maximum)
Experimental: (§1) NVS_ADME_hCYP2D6 is a biochemical, single-readout assay that uses extracted gene-proteins from insect cells in a cell-free assay. Measurements were taken 1 hour after chemical dosing in a 96-well plate.NVS_ADME_hCYP2D6 is one of one assay component(s) measured or calculated from the NVS_ADME_hCYP2D6 assay. It is designed to make measurements of enzyme activity, a form of enzyme reporter, as detected with fluorescence intensity signals by Fluorescence technology.Data from the assay component NVS_ADME_hCYP2D6 was analyzed into 1 assay endpoint. This assay endpoint, NVS_ADME_hCYP2D6, was analyzed in the positive analysis fitting direction relative to Acetonitrile as the negative control and baseline of activity. Using a type of enzyme reporter, loss-of-signal activity can be used to understand changes in the enzymatic activity as they relate to the gene CYP2D6. Furthermore, this assay endpoint can be referred to as a primary readout, because this assay has produced multiple assay endpoints where this one serves a enzymatic activity function. To generalize the intended target to other relatable targets, this assay endpoint is annotated to the cyp intended target family, where the subfamily is xenobiotic metabolism.
Binding assays used specific radioligands (tritiated, iodinated) with non-radioactive competitive displacement ligands in agonist or antagonist protocols (as indicated) and various reference compounds and inhibitors to titrate specific binding to receptors and transporters. Most enzyme assays (CYPs, kinases, phosphatases, proteases, HDACs) used recombinant protein and specific substrates (fluorescence mostly, some colorimetric and radioactive) and inhibitors, followed by a biochemical separation of substrate and product. All assays for the biochemical HTS were initially run in duplicate at a single concentration (10 uM for CYP450 assays and 25 uM for all others). […] Each assay was run with positive and negative controls, and concurrent controls on every plate. […]

[7] = biological target: human CYP2B6, CYP2B6 (gene 1555) (UniProt P20813); test: NVS_ADME_hCYP2B6: NovaScreen (NVS) CYP450-related Enzyme Activity (ADME) Assay for human CYP2B6 (AID 2283101; active means hit-call score of the fitted dose curve at least 0.9, where 1 is the maximum)
Experimental: as §1, with “NVS_ADME_hCYP2B6” for “NVS_ADME_hCYP2D6”, “gene-proteins” for “gene-proteins from insect cells”, “plate.NVS_ADME_hCYP2B6” for “plate.NVS_ADME_hCYP2D6”, “NVS_ADME_hCYP2B6,” for “NVS_ADME_hCYP2D6,”, “CYP2B6.” for “CYP2D6.”, “metabolism. […]” for “metabolism.”

[8] = BSK_SAg_SRB: Viability Assessment in the BioMAP Diversity Plus: SAg Assay (AID 2283096); conditions: primary human HUVEC with PBMC;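 further: cells read one day after compound addition; hits may be either gain or loss of signal compared with DMSO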
Summary of the method: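 Total protein by sulforhodamine B staining, 24 h after dosing, in HUVEC–PBMC co-culture; DMSO-referenced bidirectional fitting.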

[9] = biological target: human CYP19A1, CYP19A1 (gene 1588) (UniProt P11511); test: NVS_ADME_hCYP19A1: NovaScreen (NVS) CYP450-related Enzyme Activity (ADME) Assay for human CYP19A1 (AID 2283098; active means hit-call score of the fitted dose curve at least 0.9, where 1 is the maximum;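 on AC50: potency for inhibitors seen as loss of fluorescent enzyme signal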)
Summary of the method: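 Biochem, cell-free; recombinant enzyme + specific substrate; fluorescence intensity at 0.5 h post-dose; 10 uM duplicate primary, conc. series for actives; acetonitrile = negative control/baseline; positive and negative controls on every plate.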

[10] = biological target: Cytochrome P450 2C18 (Homo sapiens) (UniProt P33260); test: NVS_ADME_hCYP2C18: NovaScreen (NVS) CYP450-related Enzyme Activity (ADME) Assay for human CYP2C18 (AID 2283103)
Experimental: NVS_ADME_hCYP2C18 is a biochemical, single-readout assay that uses extracted gene-proteins in a cell-free assay. Measurements were taken 0.5 hour after chemical dosing in a 96-well plate.NVS_ADME_hCYP2C18 is one of one assay component(s) measured or calculated from the NVS_ADME_hCYP2C18 assay. It is designed to make measurements of enzyme activity, a form of enzyme reporter, as detected with fluorescence intensity signals by Fluorescence technology.Data from the assay component NVS_ADME_hCYP2C18 was analyzed into 1 assay endpoint. This assay endpoint, NVS_ADME_hCYP2C18, was analyzed in the positive analysis fitting direction relative to Acetonitrile as the negative control and baseline of activity. Using a type of enzyme reporter, loss-of-signal activity can be used to understand changes in the enzymatic activity as they relate to the gene CYP2C18. Furthermore, this assay endpoint can be referred to as a primary readout, because this assay has produced multiple assay endpoints where this one serves a enzymatic activity function. To generalize the intended target to other relatable targets, this assay endpoint is annotated to the cyp intended target family, where the subfamily is xenobiotic metabolism. […]

Measured: AC50

Chain of human CYP1A2, CYP1A2 (gene 1544) (P05177 whole entry, looked up): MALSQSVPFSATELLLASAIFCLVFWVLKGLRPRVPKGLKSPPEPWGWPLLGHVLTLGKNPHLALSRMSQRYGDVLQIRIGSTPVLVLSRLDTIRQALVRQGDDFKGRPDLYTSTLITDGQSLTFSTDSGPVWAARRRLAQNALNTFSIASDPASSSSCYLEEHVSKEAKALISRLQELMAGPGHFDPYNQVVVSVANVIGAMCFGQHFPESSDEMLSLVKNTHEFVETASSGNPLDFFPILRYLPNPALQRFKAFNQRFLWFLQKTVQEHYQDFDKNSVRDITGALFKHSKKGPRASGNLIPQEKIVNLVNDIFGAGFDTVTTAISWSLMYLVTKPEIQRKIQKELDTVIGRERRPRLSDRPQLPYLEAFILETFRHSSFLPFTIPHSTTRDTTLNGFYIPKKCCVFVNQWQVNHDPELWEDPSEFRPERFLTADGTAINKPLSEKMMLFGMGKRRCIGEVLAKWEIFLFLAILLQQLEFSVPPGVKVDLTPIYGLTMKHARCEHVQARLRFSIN
Chain of human CYP2D6, CYP2D6 (gene 1565) (P10635 whole entry, looked up): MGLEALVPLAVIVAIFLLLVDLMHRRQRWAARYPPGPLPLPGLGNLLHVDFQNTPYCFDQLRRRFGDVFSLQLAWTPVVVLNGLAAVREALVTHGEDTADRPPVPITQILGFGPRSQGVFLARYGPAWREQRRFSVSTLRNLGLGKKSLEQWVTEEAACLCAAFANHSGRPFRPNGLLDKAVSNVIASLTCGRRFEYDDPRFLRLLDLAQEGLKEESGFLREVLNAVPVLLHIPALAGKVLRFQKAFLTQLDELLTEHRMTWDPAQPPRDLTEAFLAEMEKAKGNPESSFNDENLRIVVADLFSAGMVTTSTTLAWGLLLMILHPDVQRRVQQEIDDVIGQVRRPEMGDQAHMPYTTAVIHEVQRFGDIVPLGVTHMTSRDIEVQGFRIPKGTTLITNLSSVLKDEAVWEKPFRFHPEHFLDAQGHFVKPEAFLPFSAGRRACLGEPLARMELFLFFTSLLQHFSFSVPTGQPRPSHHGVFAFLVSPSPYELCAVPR
Chain of human CYP19A1, CYP19A1 (gene 1588) (P11511 whole entry, looked up): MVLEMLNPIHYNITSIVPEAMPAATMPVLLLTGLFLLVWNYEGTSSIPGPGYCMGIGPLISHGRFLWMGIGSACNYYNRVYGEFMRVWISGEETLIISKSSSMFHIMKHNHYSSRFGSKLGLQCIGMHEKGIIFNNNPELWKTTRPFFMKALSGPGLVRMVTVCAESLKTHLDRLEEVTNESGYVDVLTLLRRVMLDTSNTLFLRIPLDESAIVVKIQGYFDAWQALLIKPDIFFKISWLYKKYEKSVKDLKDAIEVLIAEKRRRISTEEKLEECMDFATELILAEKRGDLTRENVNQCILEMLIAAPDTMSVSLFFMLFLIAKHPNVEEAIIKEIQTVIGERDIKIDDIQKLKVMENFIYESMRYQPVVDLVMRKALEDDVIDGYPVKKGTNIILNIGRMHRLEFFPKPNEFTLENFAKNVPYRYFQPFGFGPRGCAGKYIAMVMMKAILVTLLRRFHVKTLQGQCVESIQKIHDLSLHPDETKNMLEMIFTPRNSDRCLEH
Chain of human CYP2B6, CYP2B6 (gene 1555) (P20813 whole entry, looked up): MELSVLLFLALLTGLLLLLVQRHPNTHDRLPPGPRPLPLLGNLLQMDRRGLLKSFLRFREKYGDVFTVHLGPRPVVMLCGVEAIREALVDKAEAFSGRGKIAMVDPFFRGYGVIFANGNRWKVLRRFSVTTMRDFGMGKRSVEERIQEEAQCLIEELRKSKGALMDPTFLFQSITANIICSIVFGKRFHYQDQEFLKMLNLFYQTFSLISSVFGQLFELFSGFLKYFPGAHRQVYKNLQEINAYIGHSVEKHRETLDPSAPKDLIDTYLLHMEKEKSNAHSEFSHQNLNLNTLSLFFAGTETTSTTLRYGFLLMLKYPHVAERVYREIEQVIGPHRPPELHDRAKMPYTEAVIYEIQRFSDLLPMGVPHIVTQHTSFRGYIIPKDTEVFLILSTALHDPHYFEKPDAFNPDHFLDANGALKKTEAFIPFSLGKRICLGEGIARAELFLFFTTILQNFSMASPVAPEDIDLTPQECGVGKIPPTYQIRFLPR
Chain of Cytochrome P450 2C18 (Homo sapiens) (P33260 whole entry, looked up): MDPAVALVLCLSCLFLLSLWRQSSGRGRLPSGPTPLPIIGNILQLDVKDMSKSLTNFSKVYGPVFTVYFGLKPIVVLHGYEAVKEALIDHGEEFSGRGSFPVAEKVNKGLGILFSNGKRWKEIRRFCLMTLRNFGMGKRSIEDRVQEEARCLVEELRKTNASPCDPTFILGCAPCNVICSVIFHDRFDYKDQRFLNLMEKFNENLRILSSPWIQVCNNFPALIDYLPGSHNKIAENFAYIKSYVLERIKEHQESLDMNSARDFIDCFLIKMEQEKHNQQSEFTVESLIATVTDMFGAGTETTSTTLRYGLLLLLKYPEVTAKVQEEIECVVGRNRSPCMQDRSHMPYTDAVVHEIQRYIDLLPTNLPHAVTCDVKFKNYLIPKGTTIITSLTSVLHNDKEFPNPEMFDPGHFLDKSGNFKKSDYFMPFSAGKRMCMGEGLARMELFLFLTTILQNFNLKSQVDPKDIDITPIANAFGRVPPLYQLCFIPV

CN(C)C(=S)S
inactive: [1] | [3]
active: [2] 0.148 µM | [4] 0.488 µM | [5] 5.64 µM

N#CCCC(Br)(C#N)CBr (configuration not stated)
active: [1] 30 µM | [2] 2.52 µM | [3] 20 µM | [4] 1.12 µM | [6] 3.08 µM

CC(C)(C)c1ccccc1O
inactive: [1] | [2] | [3] | [4] | [7]

O=C(N[C@H]1CN2CCC1CC2)c1ccc2c(c1)OCCO2
inactive: [1] | [2] | [3] | [4] | [8]

OC(Cc1ccccc1Cl)(Cn1[nH]cnc1=S)C1(Cl)CC1 (configuration not stated)
active: [3] 3.97 µM | [4] 20 µM
inactive: [1] | [2] | [8]

NC(=O)CCl
inactive: [1] | [2] | [3] | [4] | [8]

Cc1ccc2nc3sc(=O)sc3nc2c1
active: [4] 7.93 µM | [8] 5 µM
inactive: [1] | [2] | [3]

c1ccc(-c2cccc(-c3ccccc3)c2)cc1
active: [2] 20 µM | [3] 20 µM | [4] 29.2 µM | [8] 27.5 µM
inactive: [1]

c1ccc2sc(SNC3CCCCC3)nc2c1
inactive: [1] | [3] | [8]
active: [2] 27 µM | [4] 29.2 µM

Oc1c(Cl)cc(Cl)cc1Cl
inactive: [1] | [3] | [4]

Cc1ccc(OP(=O)(Oc2ccc(C)cc2C)Oc2ccc(C)cc2C)c(C)c1
inactive: [1]
active: [2] 20 µM | [3] 4.7 µM | [4] 12.9 µM | [8] 20 µM

COC(=O)Nc1cccc(OC(=O)Nc2cccc(C)c2)c1
inactive: [5]

CCCCOC(=O)COC(=O)c1ccccc1C(=O)OCCCC
inactive: [1] | [2] | [3] | [4] | [8]

CCOP(=S)(OCC)OP(=S)(OCC)OCC
active: [2] 25.3 µM | [3] 36 µM | [4] 20 µM
inactive: [1] | [8]

CC(C)(C)c1cc([N+](=O)[O-])cc(C(C)(C)C)c1O
inactive: [1] | [2] | [4]
active: [3] 0.0941 µM | [8] 0.215 µM

CCCCCCCCCCCCc1cccc(S(=O)(=O)O)c1
inactive: [1] | [2] | [3] | [4] | [8]

OC(Cc1ccccc1Cl)(Cn1cncn1)C1(Cl)CC1 (configuration not stated)
inactive: [1] | [2] | [3] | [4] | [8]

CCOCn1c(-c2ccc(Cl)cc2)c(C#N)c(Br)c1C(F)(F)F
active: [5] 1.35 µM

C#CCOC(=O)/C=C(C)/C=C/CC(C)CCCC(C)C (configuration not stated)
inactive: [1] | [2] | [3] | [4] | [8]

O=[N+]([O-])c1ccc(Nc2ccccc2)cc1
inactive: [1] | [2] | [3] | [4] | [8]

O=c1nc(O)n(Cl)c(=O)n1Cl
inactive: [9]

O=S(=O)(c1ccc(Cl)cc1)c1cc(Cl)c(Cl)cc1Cl
active: [4] 10.8 µM
inactive: [1] | [2] | [3] | [8]

O=C1c2ccccc2C(=O)C1C(=O)C(c1ccccc1)c1ccc(Cl)cc1 (configuration not stated)
active: [9] 5.08 µM

CCOC(=O)C(SP(=S)(OC)OC)c1ccccc1 (configuration not stated)
inactive: [1] | [2] | [3] | [8]
active: [4] 35.3 µM

Oc1cc(Cl)c(Cl)cc1Cl
active: [3] 31.1 µM | [4] 30.6 µM | [8] 27.6 µM
inactive: [1] | [2]

N#Cc1cccnc1
inactive: [1] | [2] | [3] | [4] | [8]

[Cl][Sn]([c]1ccccc1)([c]1ccccc1)[c]1ccccc1
active: [1] 0.259 µM | [2] 0.125 µM | [3] 0.253 µM | [4] 0.0609 µM | [6] 0.997 µM

CC(C)=CC1C(C(=O)OCc2cccc(Oc3ccccc3)c2)C1(C)C (configuration not stated)
inactive: [1] | [2] | [3]
active: [4] 26.3 µM | [8] 24.9 µM

CCCCN(CCCC)C(=S)[S-].CCCCN(CCCC)C(=S)[S-].[Ni+2]
inactive: [1] | [2] | [3] | [4] | [8]

Oc1ccc(Cc2ccc(O)cc2)cc1
inactive: [1] | [2] | [3] | [4] | [8]

Oc1cccc(-c2ccccc2)c1
active: [2] 32.1 µM | [4] 20 µM | [8] 20 µM
inactive: [1] | [3]

CC1(C)[C@H](C(=O)O[C@H](C#N)c2cccc(Oc3ccccc3)c2)[C@@H]1/C=C(\Cl)C(F)(F)F
inactive: [1] | [2] | [3]
active: [4] 17.1 µM and 3.97 µM | [10] 0.951 µM

O=c1oc2ccccc2c(O)c1C(CC(O)c1ccc(-c2ccc(Br)cc2)cc1)c1ccccc1 (configuration not stated)
active: [1] 33.3 µM | [2] 23.5 µM | [4] 26.4 µM | [8] 19.1 µM
inactive: [3]

CC(C)(COCC1CO1)COCC1CO1 (configuration not stated)
active: [4] 36.7 µM
inactive: [1] | [2] | [3] | [8]
